# According to the supplement of paper PMC6897291:
# Experiments:
# RIVA [1] = test: growth inhibition by drug alone (1 - RLU/untreated control) (fraction); higher = stronger inhibition; conditions: 177Lu-lilotomab satetraxetan 0 ug/ml
# Method in brief: (§1)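 Growth inhibition was calculated from RealTime-Glo RLU against untreated no-drug wells. Values equal 1 − RLU/mean of 48 untreated no-drug wells per plate, read daily from day 3 after 1 h at 37°C. RIVA and U-2932 cells, with or without 18 h pretreatment by a radiolabelled anti-CD37 antibody conjugate (~600 MBq/mg; 0.5 µg/ml RIVA, 1 µg/ml U-2932), were washed and plated at 3,000 cells/well on compound-printed plates at 10/100 nM (RIVA) or 10/1,000 nM (U-2932).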
# U-2932 [2] = test: growth inhibition by drug plus 177Lu-lilotomab satetraxetan (1 - RLU/untreated control) (fraction); higher = stronger inhibition; conditions: 177Lu-lilotomab satetraxetan 1 ug/ml
# Method in brief: as §1
# RIVA [3] = test: as above; conditions: 177Lu-lilotomab satetraxetan 0.5 ug/ml
# Method in brief: as §1
# U-2932 [4] = test: growth inhibition by drug alone (1 - RLU/untreated control) (fraction); higher = stronger inhibition; conditions: 177Lu-lilotomab satetraxetan 0 ug/ml
# Method in brief: as §1
smiles,measurement,setting,value
N[C@@H](Cc1ccc(N(CCCl)CCCl)cc1)C(=O)O [Melphalan],growth inhibition by drug alone,"RIVA [1]; 10 nM, time (day): 3",-0.0205
same,growth inhibition by drug alone,"RIVA [1]; 10 nM, time (day): 4",0.000425
same,growth inhibition by drug alone,"RIVA [1]; 10 nM, time (day): 5",-0.0866
same,growth inhibition by drug alone,"RIVA [1]; 10 nM, time (day): 6",-0.459
same,growth inhibition by drug alone,"RIVA [1]; 100 nM, time (day): 3",-0.259
same,growth inhibition by drug alone,"RIVA [1]; 100 nM, time (day): 4",-0.175
same,growth inhibition by drug alone,"RIVA [1]; 100 nM, time (day): 5",-0.164
same,growth inhibition by drug alone,"RIVA [1]; 100 nM, time (day): 6",-0.265
same,growth inhibition by drug plus 177Lu-lilotomab satetraxetan,"U-2932 [2]; 10 nM, time (day): 3",0.0197
same,growth inhibition by drug plus 177Lu-lilotomab satetraxetan,"U-2932 [2]; 10 nM, time (day): 4",0.0283
same,growth inhibition by drug plus 177Lu-lilotomab satetraxetan,"U-2932 [2]; 10 nM, time (day): 5",0.0541
same,growth inhibition by drug plus 177Lu-lilotomab satetraxetan,"U-2932 [2]; 10 nM, time (day): 6",0.143
same,growth inhibition by drug plus 177Lu-lilotomab satetraxetan,"U-2932 [2]; 1000 nM, time (day): 3",0.00364
same,growth inhibition by drug plus 177Lu-lilotomab satetraxetan,"U-2932 [2]; 1000 nM, time (day): 4",0.0898
same,growth inhibition by drug plus 177Lu-lilotomab satetraxetan,"U-2932 [2]; 1000 nM, time (day): 5",0.0598
same,growth inhibition by drug plus 177Lu-lilotomab satetraxetan,"U-2932 [2]; 1000 nM, time (day): 6",0.0846
same,growth inhibition by drug plus 177Lu-lilotomab satetraxetan,"RIVA [3]; 10 nM, time (day): 3",0.357
same,growth inhibition by drug plus 177Lu-lilotomab satetraxetan,"RIVA [3]; 10 nM, time (day): 4",0.502
same,growth inhibition by drug plus 177Lu-lilotomab satetraxetan,"RIVA [3]; 10 nM, time (day): 5",0.516
same,growth inhibition by drug plus 177Lu-lilotomab satetraxetan,"RIVA [3]; 10 nM, time (day): 6",0.527
same,growth inhibition by drug plus 177Lu-lilotomab satetraxetan,"RIVA [3]; 100 nM, time (day): 3",0.365
same,growth inhibition by drug plus 177Lu-lilotomab satetraxetan,"RIVA [3]; 100 nM, time (day): 4",0.48
same,growth inhibition by drug plus 177Lu-lilotomab satetraxetan,"RIVA [3]; 100 nM, time (day): 5",0.492
same,growth inhibition by drug plus 177Lu-lilotomab satetraxetan,"RIVA [3]; 100 nM, time (day): 6",0.494
N.N.[Cl][Pt][Cl] [Cisplatin],growth inhibition by drug plus 177Lu-lilotomab satetraxetan,"U-2932 [2]; 10 nM, time (day): 3",0.000302
same,growth inhibition by drug plus 177Lu-lilotomab satetraxetan,"U-2932 [2]; 10 nM, time (day): 4",0.0521
same,growth inhibition by drug plus 177Lu-lilotomab satetraxetan,"U-2932 [2]; 10 nM, time (day): 5",0.0625
same,growth inhibition by drug plus 177Lu-lilotomab satetraxetan,"U-2932 [2]; 10 nM, time (day): 6",0.172
same,growth inhibition by drug plus 177Lu-lilotomab satetraxetan,"U-2932 [2]; 1000 nM, time (day): 3",-0.00976
same,growth inhibition by drug plus 177Lu-lilotomab satetraxetan,"U-2932 [2]; 1000 nM, time (day): 4",0.0376
same,growth inhibition by drug plus 177Lu-lilotomab satetraxetan,"U-2932 [2]; 1000 nM, time (day): 5",0.065
same,growth inhibition by drug plus 177Lu-lilotomab satetraxetan,"U-2932 [2]; 1000 nM, time (day): 6",0.206
same,growth inhibition by drug plus 177Lu-lilotomab satetraxetan,"RIVA [3]; 10 nM, time (day): 3",0.539
same,growth inhibition by drug plus 177Lu-lilotomab satetraxetan,"RIVA [3]; 10 nM, time (day): 4",0.565
same,growth inhibition by drug plus 177Lu-lilotomab satetraxetan,"RIVA [3]; 10 nM, time (day): 5",0.592
same,growth inhibition by drug plus 177Lu-lilotomab satetraxetan,"RIVA [3]; 10 nM, time (day): 6",0.599
same,growth inhibition by drug plus 177Lu-lilotomab satetraxetan,"RIVA [3]; 100 nM, time (day): 3",0.463
same,growth inhibition by drug plus 177Lu-lilotomab satetraxetan,"RIVA [3]; 100 nM, time (day): 4",0.526
same,growth inhibition by drug plus 177Lu-lilotomab satetraxetan,"RIVA [3]; 100 nM, time (day): 5",0.544
same,growth inhibition by drug plus 177Lu-lilotomab satetraxetan,"RIVA [3]; 100 nM, time (day): 6",0.57
Cc1ccccc1-n1c(Cn2cnc3c(N)ncnc32)nc2cccc(C)c2c1=O,growth inhibition by drug plus 177Lu-lilotomab satetraxetan,"U-2932 [2]; 10 nM, time (day): 3",-0.00529
same,growth inhibition by drug plus 177Lu-lilotomab satetraxetan,"U-2932 [2]; 10 nM, time (day): 4",0.0455
same,growth inhibition by drug plus 177Lu-lilotomab satetraxetan,"U-2932 [2]; 10 nM, time (day): 5",0.107
same,growth inhibition by drug plus 177Lu-lilotomab satetraxetan,"U-2932 [2]; 10 nM, time (day): 6",0.209
same,growth inhibition by drug plus 177Lu-lilotomab satetraxetan,"U-2932 [2]; 1000 nM, time (day): 3",0.0591
same,growth inhibition by drug plus 177Lu-lilotomab satetraxetan,"U-2932 [2]; 1000 nM, time (day): 4",0.0697
same,growth inhibition by drug plus 177Lu-lilotomab satetraxetan,"U-2932 [2]; 1000 nM, time (day): 5",0.0914
same,growth inhibition by drug plus 177Lu-lilotomab satetraxetan,"U-2932 [2]; 1000 nM, time (day): 6",0.26
O=C(O)c1nn(Cc2ccc(Cl)cc2Cl)c2ccccc12 [Lonidamine],growth inhibition by drug plus 177Lu-lilotomab satetraxetan,"U-2932 [2]; 10 nM, time (day): 3",0.0325
same,growth inhibition by drug plus 177Lu-lilotomab satetraxetan,"U-2932 [2]; 10 nM, time (day): 4",0.0863
same,growth inhibition by drug plus 177Lu-lilotomab satetraxetan,"U-2932 [2]; 10 nM, time (day): 5",0.132
same,growth inhibition by drug plus 177Lu-lilotomab satetraxetan,"U-2932 [2]; 10 nM, time (day): 6",0.173
same,growth inhibition by drug plus 177Lu-lilotomab satetraxetan,"U-2932 [2]; 1000 nM, time (day): 3",0.0882
same,growth inhibition by drug plus 177Lu-lilotomab satetraxetan,"U-2932 [2]; 1000 nM, time (day): 4",0.147
same,growth inhibition by drug plus 177Lu-lilotomab satetraxetan,"U-2932 [2]; 1000 nM, time (day): 5",0.167
same,growth inhibition by drug plus 177Lu-lilotomab satetraxetan,"U-2932 [2]; 1000 nM, time (day): 6",0.244
Cn1cc(C2=C(c3cn(C4CCN(Cc5ccccn5)CC4)c4ccccc34)C(=O)NC2=O)c2ccccc21,growth inhibition by drug plus 177Lu-lilotomab satetraxetan,"U-2932 [2]; 10 nM, time (day): 3",-0.0756
same,growth inhibition by drug plus 177Lu-lilotomab satetraxetan,"U-2932 [2]; 10 nM, time (day): 4",-0.00933
same,growth inhibition by drug plus 177Lu-lilotomab satetraxetan,"U-2932 [2]; 10 nM, time (day): 5",0.0275
same,growth inhibition by drug plus 177Lu-lilotomab satetraxetan,"U-2932 [2]; 10 nM, time (day): 6",0.128
same,growth inhibition by drug plus 177Lu-lilotomab satetraxetan,"U-2932 [2]; 1000 nM, time (day): 3",-0.0807
same,growth inhibition by drug plus 177Lu-lilotomab satetraxetan,"U-2932 [2]; 1000 nM, time (day): 4",-0.0188
same,growth inhibition by drug plus 177Lu-lilotomab satetraxetan,"U-2932 [2]; 1000 nM, time (day): 5",0.0211
same,growth inhibition by drug plus 177Lu-lilotomab satetraxetan,"U-2932 [2]; 1000 nM, time (day): 6",0.21
O=C(Oc1ccc([N+](=O)[O-])cc1)N1CCC(C(O)(c2ccc3c(c2)OCO3)c2ccc3c(c2)OCO3)CC1,growth inhibition by drug alone,"U-2932 [4]; 10 nM, time (day): 3",0.0143
same,growth inhibition by drug alone,"U-2932 [4]; 10 nM, time (day): 4",0.0129
same,growth inhibition by drug alone,"U-2932 [4]; 10 nM, time (day): 5",-0.0257
same,growth inhibition by drug alone,"U-2932 [4]; 10 nM, time (day): 6",-0.105
same,growth inhibition by drug alone,"U-2932 [4]; 1000 nM, time (day): 3",-0.0233
same,growth inhibition by drug alone,"U-2932 [4]; 1000 nM, time (day): 4",0.0131
same,growth inhibition by drug alone,"U-2932 [4]; 1000 nM, time (day): 5",-0.0194
same,growth inhibition by drug alone,"U-2932 [4]; 1000 nM, time (day): 6",-0.0568
same,growth inhibition by drug plus 177Lu-lilotomab satetraxetan,"U-2932 [2]; 10 nM, time (day): 3",-0.0245
same,growth inhibition by drug plus 177Lu-lilotomab satetraxetan,"U-2932 [2]; 10 nM, time (day): 4",0.00325
same,growth inhibition by drug plus 177Lu-lilotomab satetraxetan,"U-2932 [2]; 10 nM, time (day): 5",0.0178
same,growth inhibition by drug plus 177Lu-lilotomab satetraxetan,"U-2932 [2]; 10 nM, time (day): 6",0.11
same,growth inhibition by drug plus 177Lu-lilotomab satetraxetan,"U-2932 [2]; 1000 nM, time (day): 3",-0.0484
same,growth inhibition by drug plus 177Lu-lilotomab satetraxetan,"U-2932 [2]; 1000 nM, time (day): 4",0.0258
same,growth inhibition by drug plus 177Lu-lilotomab satetraxetan,"U-2932 [2]; 1000 nM, time (day): 5",0.0163
same,growth inhibition by drug plus 177Lu-lilotomab satetraxetan,"U-2932 [2]; 1000 nM, time (day): 6",0.077
CC1=C2C[C@H]3[C@@H](CC=C4C[C@@H](O)CC[C@@]43C)[C@@H]2CC[C@]12O[C@@H]1C[C@H](C)CN[C@H]1[C@H]2C [Cyclopamine],growth inhibition by drug alone,"U-2932 [4]; 10 nM, time (day): 3",0.097
same,growth inhibition by drug alone,"U-2932 [4]; 10 nM, time (day): 4",0.0521
same,growth inhibition by drug alone,"U-2932 [4]; 10 nM, time (day): 5",-0.0277
same,growth inhibition by drug alone,"U-2932 [4]; 10 nM, time (day): 6",-0.0904
same,growth inhibition by drug alone,"U-2932 [4]; 1000 nM, time (day): 3",0.00899
same,growth inhibition by drug alone,"U-2932 [4]; 1000 nM, time (day): 4",0.035
same,growth inhibition by drug alone,"U-2932 [4]; 1000 nM, time (day): 5",-0.037
same,growth inhibition by drug alone,"U-2932 [4]; 1000 nM, time (day): 6",-0.267
same,growth inhibition by drug alone,"RIVA [1]; 10 nM, time (day): 3",-0.0274
same,growth inhibition by drug alone,"RIVA [1]; 10 nM, time (day): 4",0.0131
same,growth inhibition by drug alone,"RIVA [1]; 10 nM, time (day): 5",-0.0438
same,growth inhibition by drug alone,"RIVA [1]; 10 nM, time (day): 6",-0.264
same,growth inhibition by drug alone,"RIVA [1]; 100 nM, time (day): 3",0.0149
same,growth inhibition by drug alone,"RIVA [1]; 100 nM, time (day): 4",0.0126
same,growth inhibition by drug alone,"RIVA [1]; 100 nM, time (day): 5",-0.0321
same,growth inhibition by drug alone,"RIVA [1]; 100 nM, time (day): 6",-0.131
same,growth inhibition by drug plus 177Lu-lilotomab satetraxetan,"U-2932 [2]; 10 nM, time (day): 3",0.0717
same,growth inhibition by drug plus 177Lu-lilotomab satetraxetan,"U-2932 [2]; 10 nM, time (day): 4",0.0954
same,growth inhibition by drug plus 177Lu-lilotomab satetraxetan,"U-2932 [2]; 10 nM, time (day): 5",0.107
same,growth inhibition by drug plus 177Lu-lilotomab satetraxetan,"U-2932 [2]; 10 nM, time (day): 6",0.127
same,growth inhibition by drug plus 177Lu-lilotomab satetraxetan,"U-2932 [2]; 1000 nM, time (day): 3",-0.0532
same,growth inhibition by drug plus 177Lu-lilotomab satetraxetan,"U-2932 [2]; 1000 nM, time (day): 4",0.0394
same,growth inhibition by drug plus 177Lu-lilotomab satetraxetan,"U-2932 [2]; 1000 nM, time (day): 5",0.0391
same,growth inhibition by drug plus 177Lu-lilotomab satetraxetan,"U-2932 [2]; 1000 nM, time (day): 6",0.0669
